FMDV inh = High Throughput Screening for Foot and Mouth Disease Virus Antivirals; AID 1159524, 2015; FMDV antiviral cell-based qHTS; Potency, µM (highest dose often 57.9 µM), for the others: at the highest dose activity change, negative = inhibition, most hits filed as inhibitors; hit rate 1.2% among 410,000; calls by dose curve; tested in HEK293T cells; note: read-out not given here; potency is the fitted concentration of half-maximal effect; nearly all actives have a fitted effect of over 45% in size
Vaccinia mCherry = qHTS for Stage-Specific Inhibitors of Vaccinia Orthopoxvirus: mCherry Reporter Primary qHTS | Vaccinia virus mCherry reporter infection, fluorescence | Potency, µM (series often up to 36.5 µM), without a hit: at the highest dose activity change, negative = inhibition, most hits filed as inhibitors | hit rate 0.63% among 310,000; calls by dose curve; tested in A549 cells; note: potency is the fitted concentration of half-maximal effect; nearly all actives have a fitted effect of over 35% in size
HCMV antiviral = qHTS Assay for inhibitors of the human cytomegalovirus (HCMV); activity change, negative = inhibition, % at 57.5 µM; HFF cells, HCMV-luciferase reporter, 72 h; hits give low values; hit rate 4.5% among 410,000; AID 1259415, 2018; in the data active = activity change below about -60%; inconclusive = no clear call, values can overlap the other calls; inactive = above about -39%
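Luciferase read-out from HCMV-luciferase-infected HFFs (MOI 1 PFU/cell) 72 h post infection at 37C; compounds added after 16 h cell attachment; activity normalized between buffer-only basal and Salinomycin (10uM) inhibitor controls.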
HCV inh = qHTS Assay for Inhibitors of Hepatitis C Virus (HCV) | Huh7.5.1 HCVcc-Cre infection, luciferase reporter, 44 h | hit rate 3.4% among 340,000 | Potency, µM (doses to about 41.8 µM), for inactives: at the highest dose activity change, negative = inhibition, actives largely listed as inhibitors; note: potency is the fitted concentration of half-maximal effect
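Cells seeded at 1,000/well and cultured 4 h, then compounds added followed by HCVcc-Cre virus (~0.5 moi). After 44 h further culture, luciferase substrate was added, plates held 15 min at room temperature, and luminescence read for 15 sec.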
VACV Venus inh = qHTS for Stage-Specific Inhibitors of Vaccinia Orthopoxvirus: Venus Reporter Primary qHTS. Vaccinia virus Venus reporter expression, fluorescence. Potency, µM (highest dose often 36.5 µM), inactives show at the top dose activity change, negative = inhibition, most hits filed as inhibitors. hit rate 0.46% among 330,000. AID 720580, 2013; calls by dose curve; tested in A549 cells; note: potency is the fitted concentration of half-maximal effect; nearly all actives have a fitted effect of over 30% in size
Sm TGR block = qHTS Assay for the Inhibitors of Schistosoma Mansoni Peroxiredoxins; Schistosoma mansoni thioredoxin glutathione reductase (TGR), Q962Y6; purified TGR, DTNB reduction, TNB absorbance 405 nm; Potency, µM (series often up to 114 µM), inactives show at the top dose activity change, negative = inhibition, usual class: inhibitors; hit rate 3% among 360,000; AID 485364, 2010; note: potency is the fitted concentration of half-maximal effect; nearly all actives have a fitted effect of over 60% in size
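Kinetic colorimetric format: TGR-catalysed, NADPH-driven DTNB reduction monitored via TNB absorbance. Enzyme dispensed at 20 nM; compound exposure 15 min at room temperature before reaction start.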
An asterisk follows results filed as active; i = inactive; u = inconclusive; x = not tested or not shown; + = active, no number; [ ] = dose if it differs, or a comment. Only some compounds are listed: those with a hit (about 9.3% of all), similar ones and a draw of the others. Unless noted, calls come from the whole dose curve; as a rule, active = well fitted curve in the direction sought with a large enough effect; inconclusive = small, poorly fitted or top-dose-only effect, or another doubt; inactive = no such curve, though single readings can be large; an effect the other way counts as inactive or inconclusive. % is set by controls: 0 for no effect and ±100 for the full control effect.

SMILES	FMDV inh	Vaccinia mCherry	HCMV antiviral	HCV inh	VACV Venus inh	Sm TGR block
C=CCC(C=C)S(=O)(=O)c1ccc(C)cc1 (stereo not drawn)	10.7%	-6.0%	-20.9	-6.4%	-7.8%	-19.8%
CCOC(=O)c1c(-c2ccccc2)csc1NC(=O)C(C)NCCCN1CCOCC1 (stereo not drawn)	11.4%	i	-35.2	10µM*	-24.0%	-14.7%
C=Cc1ccc(Cn2c(C)c(CNCCc3ccc(OCC)cc3)c(C(=O)O)c2C)cc1	u	-9.1%	-11.1	x	-11.1%	-12.8%
CC(=O)Nc1ccc(/C(C)=N/Nc2nc(Nc3cccc4ccccc34)nc(N3CCOCC3)n2)cc1	0.0%	-14.3%	-62.2*	u	u	3.5%
O=S(=O)(CCN1CCOCC1)c1ccccc1	-13.7%	u	-19.7	5.4%	u	-6.7%
COCC(=O)Nc1cc(C(=O)NC2C3CC4CC2CC(O)(C4)C3)cc2nc(-c3ccccc3)n(C)c12 (stereo not drawn)	-9.5%	-11.6%	x	x	-3.7%	x
CCOC(=O)Cn1c(=O)n(C2CCCCC2)c2nc(-c3c(F)cccc3Cl)nc(C(N)=O)c21	u	-16.9%	-81.8*	x	-8.1%	3.1%
Cc1cccc(N2CCN(C(=O)NCc3noc4ccccc34)CC2)c1C	25.7%	3.0%	44.4	x	-9.0%	3.9%
NS(=O)(=O)c1ccc2nc(NC(=O)Nc3ccc(F)cc3)sc2c1	41.6%	u	-18.9	-19.8%	-0.9%	-4.9%
COc1ccc(C)cc1NC(=O)Cn1c(=O)oc2cc(S(=O)(=O)NCc3ccccc3)ccc21	14.5%	-15.6%	+	x	-10.3%	7.8%
CC(OC(=O)Cc1ccsc1)C(=O)Nc1ccc(Cl)cn1 (stereo not drawn)	-17.1%	-26.0%	-18.9	22.4µM*	-13.8%	-2.9%
COc1cc(NC(=O)C2CCCN(S(=O)(=O)c3ccc4c(c3)CCCC(=O)N4)C2)cc(OC)c1 (stereo not drawn)	-27.3%	u	6.1	x	u	-0.8%
Cc1cccn2c(Nc3ccccc3)c(-c3ccccn3)nc12	-28.8%	u	-66.2*	-7.0%	-7.1%	12.6%
Cc1cc(OCC(=O)Nc2ccc3c(c2)OCCO3)ccc1Cl	0.0%	x	34.0	12.5%	x	8.1%
COc1ccc(-c2cn3c(n2)sc2cc(C(=O)NCCCN4CCCCCC4)ccc23)cc1	15.5%	u	x	x	u	-0.9%
C/C=C\C=C/C(=O)Nc1cccc(C2=NOC3(C2)C[C@@H](C(N)=O)N(C(=O)[C@H]2CCC(=O)N2)C3)c1 (stereo partly drawn)	-9.0%	-14.4%	x	9.1%	-2.4%	3.55µM*
Cc1csc(SCC(=O)Nc2ccccc2C)n1	9.7%	-10.6%	-15.7	2.0%	-6.8%	3.8%
Cc1cc(C)c(NC(=O)COC(=O)c2cccc3c2C(=O)c2ccccc2C3=O)c(C)c1	-1.6%	u	u	u	-30.0%	-4.5%
O[C@H]1c2ccccc2[C@H](Cc2cncs2)[C@@H]1Br	0.0%	i	13.6	-2.0%	-6.4%	-6.2%
C/C=C\C=C/C(=O)Nc1cccc(C2=NOC3(C2)C[C@@H](C(N)=O)N(C(=O)/C=C/C=C\C)C3)c1 (stereo partly drawn)	-5.9%	i	x	6.6%	-7.5%	u
Cc1cc(C)c(NC(=O)CNC(=O)CN2C(=O)NC3(CCCc4ccccc43)C2=O)c(C)c1 (stereo not drawn)	-22.9%	-24.9%	-28.4	-18.1%[8.37 µM]	-6.7%	0.8%
O=C1c2c(O)cc(O)cc2O[C@H](c2ccc(O)c(O)c2)[C@H]1O	-12.0%	i	-9.7	0.562µM*	-15.9%	u
Cc1nc(-c2cccc(NC(=O)COc3ccc(Cl)cc3)c2)cs1	u	-6.6%	-64.3*	x	-21.4%	17.1%
CCOC(=O)C(O)(c1cn(C)c2ccccc12)C(F)(F)F (stereo not drawn)	-7.3%	x	-6.6	-1.5%	-18.6%	0.2%
Cc1c(C(=O)O)sc2nc3n(c(=O)c12)CCC(C)CC3 (stereo not drawn)	x	-16.0%	-13.8	7.8%	-2.8%	-3.2%
SMILES	FMDV inh	Vaccinia mCherry	HCMV antiviral	HCV inh	VACV Venus inh	Sm TGR block
COC(=O)/C=C/c1ccccc1S(=O)(=O)N(Cc1ccccc1)Cc1ccco1	-10.0%	-3.7%	-8.8	u	-28.6%	17.8µM*
[O-]c1ccccc1-[n+]1c(-c2ccccc2)cc(-c2ccccc2)cc1-c1ccccc1	28.2µM*	-29.2%	-97.0*	6.31µM*	-26.6%	4.9%
Brc1cc2[nH]cnc2c2ccccc12	5.5%	x	21.0	10µM*	x	u
COc1ccccc1NC(=S)N/N=C1\CC(C)(C)Oc2ccc(O)cc21	u	x	u	10µM*	x	3.7%
Cc1ccc(N=Nc2c(N)[nH]n3c(=O)c4c(nc23)CCCC4)cc1	x	x	x	x	x	-2.4%
CCOC(=O)C1=C(c2ccccc2)NC(=O)NC1c1ccc(OC)c(OC)c1 (stereo not drawn)	11.9%	i	-3.2	19.7%	-12.0%	-8.8%
CN1CCN(C(=O)C2=C[C@@H](c3csc4ccccc34)C[C@@H](OCCCCO)O2)CC1	-8.6%	i	5.4	25.3%	-7.1%	44.7µM*
Cc1cc(=O)oc2cc(Oc3ccc([N+](=O)[O-])cc3[N+](=O)[O-])ccc12	35.5µM*	i	3.5	u	-8.5%	50.1µM*
COc1ccccc1CNC(=O)c1ccc2c(c1)N(Cc1cc(C)ccc1C)C(=O)c1ccccc1S2	8.7%	-19.8%	-24.8	x	-12.5%	5.1%
CCc1noc(C)c1C(=O)N1CCSC1=Nc1cccc(Cl)c1C	u	-7.4%	-81.6*	-22.8%	-18.4%	2.3%
O=C(/C=C/c1cc(Br)ccc1O)c1ccco1	u	u	-78.7*	u	-11.8%	14.1µM*
CC(=O)N1CCc2cc(S(=O)(=O)NCCC(=O)NCCc3ccc(Cl)cc3)ccc21	u	x	-74.9*	u	x	1.9%
O=C(Oc1oc(-c2ccco2)nc1C=Nc1ccc(Cl)cc1)c1ccco1	u	x	37.1	13.0%	-20.0%	u

Assay outcomes as filed in PubChem BioAssay.
